Laboratory results published in PubChem BioAssay (Tox21).
Values joined by “and” are separate entries in the source; they are usually repeats but may differ in a detail not shown here. Equal entries are not always repeated. Inconclusive results are not listed. Entries that show only a call come without a potency. Some compounds were tested as several samples or in several runs, with calls that do not always agree. Active and inactive are the calls of the source. Unless noted, calls come from the whole dose curve; as a rule, active = well fitted curve in the direction sought with a large enough effect in the repeat runs; inconclusive = weak or mixed curves; inactive = no such curve, though single readings can be large; an effect the other way counts as inactive or inconclusive.

Experiments:
[1] = qHTS assay to identify small molecule agonists of the hypoxia (HIF-1) signaling pathway - cell viability counter screen (AID 1224844; calls by dose curve; note: nearly all actives have a fitted effect of over 50% in size; note: potency is the fitted concentration of half-maximal effect)
Outline: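 Same wells as the HIF-1 reporter screen; ME-180 cells carrying HRE-bla, 17 hr treatment at 37C; CellTiter-Glo luminescence read after 30 min at room temperature.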

[2] = qHTS assay to identify small molecule agonists of H2AX (AID 1224845; active = well fitted activation curve with a large enough effect in the signal ratio in the repeat runs, not every such curve was filed as active; the % refers to the signal ratio; note: potency is the fitted concentration of half-maximal effect)
Outline: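 Phospho-H2AX Ser139 measured by HTRF (ex 320 nm; em 665 and 620 nm) after 24 hr antibody incubation. Compounds, 15 concentrations, 0.76% DMSO, were applied to CHO-K1 cells for 3hr at 37C before lysis.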

[3] = qHTS assay to identify small molecule agonists of the hypoxia (HIF-1) signaling pathway (AID 1224846; active = well fitted activation curve with a large enough effect in the signal ratio in the repeat runs, not every such curve was filed as active; the % refers to the signal ratio)
Outline: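 In ME-180 cells bearing an HRE-bla construct, 17 h treatment with DMSO-dissolved compounds at 37C was followed by CCF4-AM loading to quantify reporter induction.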

[4] = qHTS assay to identify small molecule agonists of H2AX - cell viability counter screen (AID 1224847; calls by dose curve; note: nearly all actives have a fitted effect of over 30% in size; note: potency is the fitted concentration of half-maximal effect)
Outline: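 Viability of CHO-K1 (wild type) cells after 3 hr compound exposure was measured by CellTiter-Glo luminescence.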

[5] = qHTS RealTime-Glo MT Cell Viability Assay in HepG2 cells - 24 hour (AID 1224867); note: nearly all actives have a fitted effect of over 50% in size; note: potency is the fitted concentration of half-maximal effect
Outline: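 qHTS, HepG2, 600 cells/well, RealTime-Glo (NanoLuc + prosubstrate) added with cells; 5 h preincubation; DMSO compound addition; 37 C; luminescence at 0/8/16/24/32/40 h.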

[6] = qHTS RealTime-Glo MT Cell Viability Assay in HEK293 cells - 32 hour (AID 1224868); note: nearly all actives have a fitted effect of over 50% in size; note: potency is the fitted concentration of half-maximal effect
Outline: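 Assay medium contained NanoLuc luciferase plus cell-permeant prosubstrate, added with HEK293 cells at 600 cells/well. After 5 h at 37 C/5% CO2 compounds were added; plates stayed at 37 C for 40 h with serial luminescence reads.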

[7] = A CellTox Green Cytotoxicity Assay to monitor cytotoxicity in HEK293 cells - 0 hour (AID 1224869); note: nearly all actives have a fitted effect of over 50% in size
Outline: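 Homogeneous no-lysis format: HEK293 cell suspension mixed with CellTox Green reagent, seeded, incubated 5 h at 37 C/5% CO2, then dosed by pintool with compound in DMSO.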

[8] = qHTS RealTime-Glo MT Cell Viability Assay in HepG2 cells - 40 hour (AID 1224870); note: nearly all actives have a fitted effect of over 50% in size; note: potency is the fitted concentration of half-maximal effect
Outline: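 Real-time viability: cells seeded at 600 per well together with NanoLuc and cell-permeant prosubstrate, compounds added after 5 h incubation. Luminescence tracked at 0, 8, 16, 24, 32 and 40 h of exposure.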

[9] = qHTS assay to identify small molecule antagonists of the estrogen related receptor (ERR) signaling pathway from Tox21 library (AID 1224848); note: nearly all actives have a fitted effect of over 50% in size; note: potency is the fitted concentration of half-maximal effect
Outline: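 Luciferase luminescence (ONE-Glo, 30 min room temperature) was the read-out. Cells of the NTP-supplied ERR line, 2,000 per well, were given 6 h at 37 C before compound addition in DMSO and 18 h exposure at 37 C.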

[10] = qHTS assay to identify small molecule agonists of the estrogen related receptor (ERR) signaling pathway from Tox21 library (AID 1224849; calls by dose curve; note: nearly all actives have a fitted effect of over 15% in size); settings: ERR reporter cell line, ONE-Glo luciferase, 18 h
Outline: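 Reporter cells (ERR, NTP source) treated with Tox21 10K compounds 18 h, 37 C. Readout: ONE-Glo luminescence, 30 min RT.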

Structure (SMILES) | Potency [1] | Potency [2] | outcome [3] | Potency [4] | Potency [5] | Potency [6] | Potency [7] | Potency [8] | Potency [9] | activity change, positive = activation ([10]; at 92.4 µM (top of the series)) | activity change, positive = activation ([10]; at 42.5 µM (top of the series))
CCCCCCC(C)O (centres undefined) | inactive | inactive | inactive | inactive | inactive | inactive | inactive | – | – | – | –
CC(=O)O[C@]1(C(C)=O)CC[C@H]2[C@@H]3C=C(Cl)C4=CC(=O)CC[C@]4(C)[C@H]3CC[C@@]21C | inactive | inactive | inactive | 101 µM (active) and inactive | inactive | 19.5 µM (active) | inactive | inactive | – | – | –
COc1ccc2nc(N)sc2c1 | inactive | inactive | inactive | inactive | inactive | inactive and 2.19 µM (active) | inactive | inactive | – | – | –
O=C(O)CCCCCCCCCCCC(=O)O | 48.2 µM (active) and inactive | 111 µM (active) and inactive | inactive | inactive | inactive | inactive | – | inactive | inactive | -2.27% (inactive) | –
OCCNCCO | inactive | inactive | inactive | inactive | inactive | inactive | inactive | inactive | inactive | -2.22% (inactive) and 4.53% (inactive) | –
O=C(O)c1ccc(O)cc1 | inactive | inactive | inactive | inactive | inactive | inactive | inactive | inactive | inactive | 9.49% (inactive) | –
COC(=O)C(C)Oc1ccc(Oc2ncc(C(F)(F)F)cc2Cl)cc1 (centres undefined) | inactive | inactive | inactive | inactive | inactive | inactive | – | inactive | 39.1 µM (active) | -47.3% (inactive) and -26.9% (inactive) | –
CN1CCOCC1 | inactive | inactive | inactive | inactive | inactive | inactive | inactive | inactive | inactive | -10.1% (inactive) and 3.72% (inactive) | –
CCCCCC1C(=O)CCC1CC(=O)OC (centres undefined) | inactive | inactive | inactive | inactive | inactive | inactive | inactive | inactive | inactive | 0.33% (inactive) and 0.3% (inactive) | –
OC[C@H]1O[C@@H]2O[C@H]3[C@H](O)[C@@H](O)[C@@H](O[C@H]4[C@H](O)[C@@H](O)[C@@H](O[C@H]5[C@H](O)[C@@H](O)[C@@H](O[C@H]6[C@H](O)[C@@H](O)[C@@H](O[C@H]7[C@H](O)[C@@H](O)[C@@H](O[C@H]1[C@H](O)[C@H]2O)O[C@@H]7CO)O[C@@H]6CO)O[C@@H]5CO)O[C@@H]4CO)O[C@@H]3CO | inactive | inactive | inactive | inactive | inactive | inactive | inactive | – | – | – | –
CC(=O)[C@@]1(O)CC[C@H]2[C@@H]3C[C@H](C)C4=CC(=O)C=C[C@]4(C)[C@@]3(F)[C@@H](O)C[C@@]21C | inactive | inactive | inactive | inactive | inactive | 19.5 µM (active) and inactive | inactive | – | – | -31% (inactive) | -14.9% (inactive)
C=C1C[C@H]2[C@@H]3C=C(C)C4=CC(=O)CC[C@]4(C)[C@H]3CC[C@]2(C)[C@@]1(OC(C)=O)C(C)=O | inactive | inactive | inactive | inactive | inactive | – | inactive | – | 24.8 µM (active) and 21.1 µM (active) | – | -56.4% (inactive) and -29.1% (inactive)
c1ccc2c(c1)ccc1ncccc12 | inactive | inactive | inactive | inactive | inactive | inactive | inactive | – | inactive | -5.44% (inactive) | –
CC(C)[C@@H]1CC[C@@H](C)CC1=O | inactive | inactive | inactive | inactive | inactive | inactive | – | – | – | – | –
CC(C)=CCO | inactive | inactive | inactive | inactive | inactive | inactive | inactive | inactive | inactive | -0.501% (inactive) | –
CC(=O)Nc1ccc2c(c1)Cc1cc(NC(C)=O)ccc1-2 | inactive | inactive | inactive | inactive | inactive | inactive | inactive | – | – | – | –
CC1(C)C(C=C(Cl)Cl)C1C(=O)OCc1cccc(Oc2ccccc2)c1 (centres undefined) | inactive | inactive | inactive | inactive | inactive | inactive | inactive | inactive | – | – | –
IC(I)I | inactive | inactive | inactive | inactive | 38.8 µM (active) and 38.9 µM (active) | inactive | – | 21.8 µM (active) and 4.9 µM (active) | inactive | 0.549% (inactive) and 0.511% (inactive) | –
